# FadD28 FP inh = inhibitors of FadD28 bisubstrate probe binding, primary screen, biochemical, fluorescence polarization, single point | Mycobacterium tuberculosis FadD28 fatty-acid-AMP ligase | inhibition, % at 12.5 µM | actives 0.22% (n = 360,000); in the data active = inhibition above about 8.5%, passing the limit was not always enough; inconclusive = no clear call, values can overlap the other calls
# Rv3671c inh = Rv3671c serine protease inhibitors, primary screen, biochemical, fluorescence polarization, M. tuberculosis H37Rv; P9WHR9; inhibition, % at 5.96 µM; actives 0.048% (n = 320,000); in the data active = inhibition above about 38%;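 note: extracellular domain of Rv3671c used as enzyme; 0% = enzyme with DMSO and 100% = no enzyme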
# Mtb betalactam = beta-lactam sensitization of Mtb H37Rv, H37Rv; M. tuberculosis H37Rv growth with meropenem, percent inhibition; inhibition, % at 25 µM; actives 0.27% (n = 330,000); AID 434955, 2010; call rule not given here;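 note: growth measured after seven days incubation then overnight dye step; 0% = bacteria only wells and 100% = bacteria with antibiotic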
# GDH-TPI inh = GDH-TPI coupling enzyme inhibitors, primary screen, artefact control for M. tuberculosis FBA inhibitor project, biochemical, absorbance, full deck; GDH-TPI coupled enzyme counterscreen, NADH absorbance; inhibition, % at 4.8 µM; actives 1.2% (n = 360,000); AID 588335, 2011; in the data active = inhibition above about 30%;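 note: 0% = DMSO wells and 100% = wells lacking the enzyme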
# Mtb FBA inh = Mtb FBA enzyme inhibitors, primary screen, biochemical, fluorescence, strain H37Rv | Fructose-bisphosphate aldolase (Mycobacterium tuberculosis (strain ATCC 25618 / H37Rv)), … | purified M. tuberculosis FBA, fluorescence read-out | inhibition, % at 1 µM | actives 2.3% (n = 360,000) | AID 588726, 2011; in the data active = inhibition above about 27%;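 note: 0% = vehicle and 100% = reference inhibitor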
# Target sequence (P9WQA3 whole entry, looked up): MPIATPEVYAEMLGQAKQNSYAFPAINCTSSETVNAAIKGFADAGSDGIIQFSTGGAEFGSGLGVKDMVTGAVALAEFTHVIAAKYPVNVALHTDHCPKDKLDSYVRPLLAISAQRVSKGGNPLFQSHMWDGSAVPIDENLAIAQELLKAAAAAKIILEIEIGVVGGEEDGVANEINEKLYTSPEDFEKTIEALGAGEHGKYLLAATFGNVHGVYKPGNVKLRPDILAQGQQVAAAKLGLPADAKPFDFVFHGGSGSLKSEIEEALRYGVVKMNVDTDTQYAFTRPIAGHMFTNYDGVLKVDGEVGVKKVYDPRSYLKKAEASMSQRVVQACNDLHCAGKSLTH
# UGM FP inh = M. tuberculosis UGM enzyme inhibitors, primary screen, biochemical, fluorescence polarization, single point | UDP-galactopyranose mutase (Mycobacterium tuberculosis (strain ATCC 25618 / H37Rv)), … | purified UGM, fluorescence polarization probe displacement | inhibition, % at 10 µM | actives 0.06% (n = 320,000) | AID 504406, 2011; in the data active = inhibition above about 10%, passing the limit was not always enough; inconclusive = no clear call, values can overlap the other calls
# * hit, by the source's call; ? = inconclusive; nt = no result given; + = active, no number. The list is not random: actives were taken first. Their share in the collection is about 3.7%.
SMILES,FadD28 FP inh,Rv3671c inh,Mtb betalactam,GDH-TPI inh,Mtb FBA inh,UGM FP inh
Cc1ccccc1OCC(=O)N/N=C/c1ccc(N2CCOCC2)o1,0,nt,2,15,4,0
O=C(Cn1ncn2nc(-c3ccccc3)cc2c1=O)NCc1ccccn1,-3,0,3,-6,-2,0
Cc1ccc2nc3c(cc(C(=O)NC4CCS(=O)(=O)C4)n3Cc3ccccc3)c(=O)n2c1 (stereo not drawn),1,-6,11,26,+,2
CCCN1CCN(CCCNC(=O)c2cc3c(s2)-c2ccccc2OC3)CC1,-5,-9,2,30,+,-1
Cc1cc(C)n2c(SCC(=O)N(CCC#N)c3ccc4c(c3)OCCO4)nnc2n1,-2,nt,nt,6,4,nt
Cc1nn(-c2ccccc2)c(Cl)c1C(=O)NCC1CCCO1 (stereo not drawn),-1,-7,1,3,-1,14*
CCOc1c2ccc(C(=O)NCc3ccc(OC(F)(F)F)cc3)cc2nn1CC,-3,5,18,4,24,-3
O=C(CSc1nnc(CNC(=O)c2c(F)cccc2Cl)o1)Nc1ccc2c(c1)OCO2,0,-1,-10,-3,95*,-3
O=C(NCc1ccc(Cl)cc1)c1ccccc1CCc1ccccc1,-2,-13,61,6,4,4
COc1cc(/C=C2/C(=O)NN(c3ccc(Cl)cc3)C2=O)cc(OC)c1O,8.9*,-6,92,9,-6,-16
CCCC#Cc1ccc2c(c1)O[C@H](CN(C)S(=O)(=O)c1cccc(OC)c1)[C@H](C)CN([C@H](C)CO)S2(=O)=O,-3,nt,nt,0,-3,nt
COCCCNC(=O)c1c(N)n(-c2cccc(S(N)(=O)=O)c2)c2nc3ccccc3nc12,-3,4,10,2,138*,0
Nc1nnc(CC(=O)N/N=C/c2ccc(-c3ccccc3)o2)s1,-5,-3,4,47*,2,-2
Fc1cccc2sc(Nc3nc4c(F)cccc4s3)nc12,0,-4,4,17,16,2
Cc1nc2ccccc2c2nc(N)nn12,-3,-3,-6,5,6,1
COc1ccc(-c2nc(-c3cccs3)c(-c3cccs3)[nH]2)cc1O,11*,17,0,15,17,-2
Cc1cc(C(=O)Nc2nnc(-c3ccccc3)s2)no1,-2,-9,nt,32*,-3,4
O=C1CCC(=O)N1N1C(=O)C2C3c4ccccc4C(c4ccccc43)C2C1=O (stereo not drawn),0,-15,4,-2,1,-3
CCN(CC)c1ccc(/C=C2\C(=O)NC(=O)N(CC3CCCO3)C2=O)cc1 (stereo not drawn),0,-7,0,33*,-1,1
CCN1CCN(S(=O)(=O)c2ccc(Cl)c(C(=O)N(C)Cc3ccc(C(C)(C)C)cc3)c2)CC1,-1,nt,nt,-7,1,nt
CN1OC[C@@H]2CN(C(=O)c3cccc4ccccc34)[C@H](c3ccccc3Br)C[C@@H]21,-3,nt,nt,nt,-5,nt
CCC(=O)Oc1ccc2c(C)c(Cl)c(=O)oc2c1,-6,7,-1,4,+,2
COc1ccc(/C=C2\C(=O)N(c3c(Cl)cc(Cl)cc3Cl)N=C2NC(=O)c2cccc([N+](=O)[O-])c2)cc1,8.4*,-6,-2,4,-3,-1
CN(N=Nc1nc[nH]c1C(N)=O)C1CCCCC1,-2,nt,nt,nt,-1,nt
O=c1c2ccccc2sn1-c1ccc(Cl)cc1Cl,1,nt,nt,1,3,nt
SMILES,FadD28 FP inh,Rv3671c inh,Mtb betalactam,GDH-TPI inh,Mtb FBA inh,UGM FP inh
Cn1c(/C(C#N)=C/c2ccc(O)cc2)nc2ccccc21,-3,-11,-5,36*,-10,-2
CC(=O)Nc1ccc2c(c1)CCc1ccccc1-2,-1,-8,-5,5,3,3
CN1CCc2c(sc3nc(SCC(=O)N4CCOCC4)n(-c4ccc(Cl)cc4)c(=O)c23)C1,-7,-8,2,51*,25,-2
Cc1c(O)c(CN2CCCCC2)cc2c1oc(=O)c1ccccc12,-1,3,98,1,3,-2
CC(Oc1ccc2c(-c3ccccc3)cc(=O)oc2c1)C(=O)N1CCOCC1 (stereo not drawn),-2,6,-1,20,-2,2
CCCNC(=O)C1(C)CCN(C(=O)c2ccc(OC)cc2OC)C1 (stereo not drawn),-2,nt,nt,12,3,nt
Clc1cccc(-c2ccc(/C=N/n3cnnc3)o2)c1,-9,-8,-2,50*,0,0
Cc1cccc(N/C=C/C(=C(C#N)C#N)N(C)C)c1,11*,7,21,9,4,0
O=C(NN1C(=O)/C(=C/c2cc([N+](=O)[O-])ccc2O)SC1=S)c1ccccc1O,nt,52*,28,nt,nt,2
C/C(=N\Nc1ccc(Cl)c(C(=O)O)c1)c1cccs1,-1,-3,3,19,-2,-1
COC(CNC(=O)c1ccc2c3c(onc13)-c1ccccc1C2=O)OC,0,-44,3,-1,-1,27*
CCOc1ccc2nc(SCC3CC3(Cl)Cl)[nH]c2c1 (stereo not drawn),-3,-6,-2,5,-2,0
CCOC(=O)C1CCNC(=O)C1=O (stereo not drawn),-5,nt,nt,7,-2,nt
O=C(O)c1cc(N/N=C/C=C/c2ccccc2)ccc1Cl,4,-4,-3,20,12,-2
O=C(NNC(=S)Nc1ccccc1Cl)c1ccncc1,-1,7,97,34*,-3,4
CCC(=O)N1N=C(c2ccc(NS(=O)(=O)CC)cc2)CC1c1ccc(C)cc1 (stereo not drawn),-2,-4,7,5,+,-2
O=c1oc(CCCO)cc2ccc(Br)cc12,-1,0,4,-4,1,1
CCN(CC)S(=O)(=O)c1ccc(Cl)nc1,-1,-2,-10,8,63*,-1
CCCC1NC(=O)c2cccnc2-n2c1nc1ccc(Cl)cc1c2=O (stereo not drawn),-6,nt,nt,8,-1,nt
COc1ccc(-c2cc(C(F)F)n3ncc(C(=O)N4CCN(C(=O)c5ccco5)CC4)c3n2)cc1,-3,-2,-3,22,25,2
CCCCNC(=O)C1(C)CCN1Cc1cccc2c(OC)cc(C(=O)OCC)cc12 (stereo not drawn),-2,nt,nt,12,2,nt
O=c1[nH]c(=S)c2ncn(-c3ccccc3)c2[nH]1,1,1,-6,31*,2,-2

# Assay outcomes: PubChem, several laboratories
